# Experimental data taken from paper PMC4336329 (PLoS ONE, 2015).
# Screen size: about 310,000 compounds; about 2,200 (0.71%) showed an effect of 50% or more. The effect is printed as a negative number. Many of the other results were omitted from the sample, so strong results are more common in it than they were.
# Molecular target: human ether-à-go-go-related gene (hERG) potassium channel (human, UniProt Q12809)
# Assay: primary screen, population patch clamp on CHO cells stably expressing hERG; higher = less effect of the substance
# Description: Briefly, Chinese hamster ovary (CHO) cells stably expressing the hERG channel were dislodged from tissue culture flasks and dispensed into PPC plates. […] During the recording, background leak currents were estimated by a 100 ms step to -80 mV from an initial holding potential of -70 mV and subtracted from the subsequent current measurement. The campaign was conducted in two phases using slight differences in recording protocol. In the first phase, the initial voltage pulse used a 100 ms step to -30 mV from a holding potential of -70 mV, a 2 s conditioning step to +25 mV, and a 2 s test step to -30 mV. During the second phase of the screen, the potential during the conditioning step was raised to +45 mV. In both phases of the campaign, a secondary voltage pulse was applied using the same parameters as the second phase initial pulse. The initial and secondary pulses were applied in the absence of compound, and upon application of 1 μM and 10 μM test concentrations. Small molecule effects on hERG current density were quantified by […].
# Chain of human ether-à-go-go-related gene (hERG) potassium channel (Q12809 whole entry, looked up): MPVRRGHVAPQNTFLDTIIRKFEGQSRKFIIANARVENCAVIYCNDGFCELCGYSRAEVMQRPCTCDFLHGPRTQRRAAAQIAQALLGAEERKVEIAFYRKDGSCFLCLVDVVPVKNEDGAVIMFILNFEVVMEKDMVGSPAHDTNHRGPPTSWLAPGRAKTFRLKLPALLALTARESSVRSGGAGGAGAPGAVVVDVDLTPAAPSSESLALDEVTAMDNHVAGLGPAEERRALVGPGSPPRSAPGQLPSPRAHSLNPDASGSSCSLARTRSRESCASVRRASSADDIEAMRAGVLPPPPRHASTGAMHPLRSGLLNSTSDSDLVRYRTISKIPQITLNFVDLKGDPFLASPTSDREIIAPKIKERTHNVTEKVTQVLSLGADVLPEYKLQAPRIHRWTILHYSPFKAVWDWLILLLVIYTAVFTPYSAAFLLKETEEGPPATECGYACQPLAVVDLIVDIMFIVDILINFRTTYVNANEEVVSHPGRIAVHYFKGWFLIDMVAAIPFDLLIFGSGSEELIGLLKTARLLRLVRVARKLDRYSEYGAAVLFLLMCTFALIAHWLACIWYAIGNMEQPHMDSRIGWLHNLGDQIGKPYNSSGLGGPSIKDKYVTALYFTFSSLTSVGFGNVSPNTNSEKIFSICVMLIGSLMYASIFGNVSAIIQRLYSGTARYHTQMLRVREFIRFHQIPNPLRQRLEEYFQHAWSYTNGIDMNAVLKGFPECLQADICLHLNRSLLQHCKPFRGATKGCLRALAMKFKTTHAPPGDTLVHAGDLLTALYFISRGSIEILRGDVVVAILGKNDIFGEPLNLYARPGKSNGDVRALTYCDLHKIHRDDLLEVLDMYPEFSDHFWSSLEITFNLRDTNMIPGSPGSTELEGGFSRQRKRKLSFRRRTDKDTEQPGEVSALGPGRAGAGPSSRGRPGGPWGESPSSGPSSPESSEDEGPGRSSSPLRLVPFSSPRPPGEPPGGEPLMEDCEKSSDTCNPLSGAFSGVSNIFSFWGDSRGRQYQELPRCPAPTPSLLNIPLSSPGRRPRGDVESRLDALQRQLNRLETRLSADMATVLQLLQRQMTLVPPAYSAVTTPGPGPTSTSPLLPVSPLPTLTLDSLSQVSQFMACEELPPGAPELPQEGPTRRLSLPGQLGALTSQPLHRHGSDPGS
row,SMILES,"hERG current change (%, negative = inhibition) at 1uM"
1,O=C(Oc1ccc(C(=S)N2CCCCC2)cc1)c1ccccc1,7.88%
2,Cc1ccccc1Cn1c(=O)n(CCC(=O)NCc2ccc3c(c2)OCO3)c(=O)c2ccccc21,16.7%
3,CCn1c2ccccc2c2cc(NC(=O)CSc3nnc(-c4cccc(Cl)c4)o3)ccc21,9.78%
4,CCOc1ccc(CN(C)CC(=O)NCc2ccccc2Cl)cc1,-73.6%
5,CCCCN(CC)CCCNC(=O)c1cn(C)c2ccc(S(=O)(=O)N(C)C3CCCCC3)cc2c1=O,-66.6%
6,CSc1ccc(CN(C)CC(=O)Nc2c(F)cccc2F)cc1.O=C(O)C(=O)O,7.89%
7,COc1ccc(N(CC(O)CN2CCOCC2)S(=O)(=O)c2ccc(C)cc2)cc1 (stereo not shown),-6.48%
8,COc1cc(CN2CCN(c3cccc(C)c3C)CC2)cc(OC)c1O,-20.4%
9,CCN1CCN(CCNC(=O)Nc2ccc([N+](=O)[O-])cc2)CC1,13.2%
10,CC1(c2nnc(-c3cccc(Cl)c3)o2)CC(c2cccc([N+](=O)[O-])c2)=NO1 (stereo not shown),16.3%
11,Cn1c(=O)c2c(nc(N3CCN(c4ccc([N+](=O)[O-])cc4)CC3)n2C)n(C)c1=O,-81.7%
12,C=CCc1ccccc1OCC(O)CN1CCN(c2ccc(OC)cc2)CC1.Cl (stereo not shown),-27.3%
13,Cc1cc(=O)[nH]c(SC(C)C(=O)Nc2cccc3ccccc23)n1 (stereo not shown),6.33%
14,Cc1nnc2ccc(-c3cccc(NC(=O)c4ccc(Cl)nc4)c3)nn12,-1.98%
15,CC1CN(CC(O)COC(c2ccc(Cl)cc2)c2ccc(Cl)cc2)CC(C)O1.Cl (stereo not shown),-2.64%
16,COc1ccccc1/C=C/CN1CCC(n2nccc2NC(=O)CCc2ccccc2)CC1,-24.8%
17,CCC(=O)Nc1ccc2c(c1)nc(CCN1CCC(C)CC1)n2C,12.3%
18,CCOc1ccccc1Nc1nc(N)nc(CSc2nncn2C)n1,9.75%
19,Cc1ccc2c(c1)C1CN(C)CCC1N2C(=O)c1ccccc1NS(=O)(=O)c1ccc(F)cc1 (stereo not shown),11.8%
20,COc1ccc([N+](=O)[O-])cc1N(CC(=O)Nc1ccccc1C(=O)N1CCOCC1)S(C)(=O)=O,4.57%
21,O=C(OCc1nnc(-c2ccc([N+](=O)[O-])cc2)o1)C1CCN(C(=O)c2ccc(F)cc2)CC1,-71.4%
22,C=Cc1ccc(Cn2c(=O)n(C)c(=O)c3sccc32)cc1,12.4%
23,CC(C)c1cc(NCCCN2CCOCC2)n2c(nc3ccccc32)c1C#N,-55.7%
24,CCc1ccc2[nH]c(=O)c(CN(CCN(CC)CC)C(=O)NC3CCCCC3)cc2c1,-51.5%
25,COc1ccc(CNS(=O)(=O)c2c(C(=O)N3CCCCCC3)c(C)n(C)c2C)cc1,10.5%

row,SMILES,"hERG current change (%, negative = inhibition) at 1uM"
1,COc1ccc(-c2[nH]ncc2CN(C)CCCN2CCOCC2)cc1F,12%
2,CN(C)c1ccc(C(=O)c2ccccc2C(=O)O)c(O)c1,13.2%
3,COc1ccc(C[C@H]2CN3C(=NC[C@@H]3C(C)C)N2C[C@H](C)NC(=O)c2ccc(C)c(Br)c2)cc1,-41.9%
4,CC(C)N(CCn1c(SCC(=O)N2CC(=O)Nc3ccccc32)nc2ccccc2c1=O)C(C)C,-72.5%
5,Cc1ccc(OCC(=O)Nc2cc(-c3nn4c(C)nnc4s3)ccc2C)cc1,-2.75%
6,CCOC(=O)N1CCN(C(C)C(=O)c2c[nH]c3ccccc23)CC1 (stereo not shown),-0.111%
7,CN(C)CCNC(=O)/C(=C/c1ccc(-c2cccc(Cl)c2)o1)NC(=O)c1ccccc1,-31.4%
8,O=C(O)c1nn(-c2cccc(C(F)(F)F)c2)ccc1=O,15.1%
9,COc1cc2c(cc1OC)CN(c1nc(CN3CCOCC3)nc3sc4c(c13)CCC(C)C4)CC2 (stereo not shown),5.29%
10,CC(C)Oc1ccc(CN2CCC(n3nccc3NC(=O)c3cccnc3)CC2)cc1,-52.6%
11,CCCCN(C)Cc1c(O)ccc2c(-c3ccccc3)cc(=O)oc12,-4.52%
12,O=C(Nc1cc(Br)ccc1O)C1CC(c2ccccc2Cl)=NO1 (stereo not shown),18.5%
13,Cc1ccc(-n2c(O)c(C=Nc3ccc(S(=O)(=O)Nc4ncccn4)cc3)c3ccccc3c2=O)cc1C,-2.78%
14,CCOc1cc(CN2CCCC(CO)(Cc3ccc(F)cc3F)C2)ccc1OC (stereo not shown),-10.8%
15,Cc1ccc(C(O)CN2C3=NCCN3c3ccccc32)cc1.Cl (stereo not shown),-40.9%
16,O=C(CN1CCCCC1)Nc1ccccc1-c1ccccc1,14.4%
17,CCN(Cc1ccncc1)C(=O)c1cc(COc2c(C)cccc2C)on1,-63.1%
18,COc1cccc(NC(=O)CN(C)C(=O)c2ccc(NC3CC3)c([N+](=O)[O-])c2)c1,-40.8%
19,Cl.Clc1ccc(OCCCCN2CCc3ccccc3C2)cc1,-8.64%
20,Cc1ccc(OCC(=O)N2CCc3ccccc32)cc1,10.7%
21,CN1CCN(Cc2nc(N)nc(Nc3ccc4c(c3)OCCO4)n2)CC1,3.07%
22,COc1ccc(-n2nnnc2SCC(=O)Nc2ccccc2N2CCOCC2)cc1,-6.62%
23,COc1ccc(CN2CCC(n3nccc3NC(=O)C3CCCC3)CC2)cc1,-47.4%
24,COc1ccc(NC(=O)Nc2cc(C(=O)O)ccc2N2CC3CC(C2)c2cccc(=O)n2C3)c(OC)c1 (stereo not shown),5.08%
25,Cc1ccc(Sc2cc(NCCCO)c([N+](=O)[O-])c3nonc23)cc1,5.43%

row,SMILES,"hERG current change (%, negative = inhibition) at 1uM"
1,Cc1ccc(-c2csc3ncnc(N4CCN(C)CC4)c23)cc1C,10.8%
2,O=C1N(C2CCCC2)C[C@@H]2C[C@@H](c3cccn3-c3nccs3)N3CCC[C@@]123,-60.3%
3,O=S(=O)(CCc1nnc(-c2ccc(Br)cc2)o1)c1ccc(Cl)cc1,6.04%
4,Cc1ccc2c(c1)Oc1ccc(NC(=O)CCCl)cc1C(=O)N2,3.94%
5,Cc1ccc(C(=O)N/C(=C/c2ccc(Cl)cc2)C(=O)N2CCOCC2)cc1,-9.41%
6,Oc1ccc(-c2[nH]ncc2-c2ccc(Br)cc2)c(O)c1,6.73%
7,CCn1c(=O)c(C(=O)CN(C)Cc2cccc(OC)c2OC)c(N)n(Cc2ccccc2)c1=O,-18.3%
8,CCN(CC)CC(=O)c1c[nH]c2ccc(OC)cc12,3.98%
9,CSC(=NC#N)N1CCN(c2ccc(Cl)cc2)CC1,-6.45%
10,CCCCCCN1C=CC=C/C1=C/C=C(C#N)C#N,-26.6%
11,c1ccc(-c2nc(NC3CCCC3)c3ccccc3n2)cc1,18.4%
12,Cc1cc(C(=O)N2CCN(c3ccc([N+](=O)[O-])cc3)CC2)c(C)o1,-35.1%
13,COCCN1CC(=O)N2C(c3cccc(C)c3)c3[nH]c4ccccc4c3C[C@H]2C1=O (stereo partly shown),1.07%
14,CCOC(=O)C1(CCCc2ccccc2)CCN(CCCn2cccn2)CC1,-84.6%
15,CC(=O)c1ccc2c(c1)OCCOCCOc1ccccc1OCCOCCO2,-82.5%
16,CCOC(=O)c1c(CSc2ccsc2)n(C)c2cc(Br)c(O)c(CN(C)C)c12.Cl,-88.5%
17,CCn1c(Cn2nnc(-c3ccccc3)n2)nnc1SCC(=O)Nc1ccc(C(C)=O)cc1,5.63%
18,O=C(Nc1ccccc1N1CCN(C(=O)c2ccccc2)CC1)c1ccc(Cl)cc1,-7.21%
19,CCOS(=O)(=O)[O-].CC[n+]1c(/C=C/Nc2ccccc2)oc2ccc(OC)cc21,-68.8%
20,O=C(OCCN1C(=O)c2ccccc2C1=O)c1cccs1,11.9%
21,CN1CCC(=NNC(=O)c2ccc(N(Cc3ccccc3Cl)S(C)(=O)=O)cc2)CC1,6.54%
22,Cc1ccc2sc(NNC(=O)c3ccc4c(c3)OCCO4)nc2c1C,8.2%
23,Cn1c(=O)c2c(nc(SCCN3CCOCC3)n2Cc2ccccc2)n(C)c1=O,-5.7%
24,COc1ccc(C(C)=O)cc1CN1C(=O)NC2(CCCCCCC2)C1=O,19.8%
25,O=C(Nc1ccccc1N1CCN(C(=O)c2ccc(Cl)cc2)CC1)c1cccc([N+](=O)[O-])c1,-65.2%

row,SMILES,"hERG current change (%, negative = inhibition) at 1uM"
1,Cl.OC(COCC1COc2ccccc2O1)CN1CCN(c2ccccc2)CC1 (stereo not shown),-24.7%
2,O=C(c1ccc2c(c1)OCCO2)C1CCN(C(=O)c2ccc(F)c(F)c2)CC1,2.71%
3,COCCCNC(=O)Cn1c(=O)n(CCCCCC(=O)Nc2ccccc2)c(=O)c2sccc21,14%
4,Cc1cc(=O)[nH]c(N/N=C/c2c(C)nn(-c3ccc(F)cc3)c2Cl)n1,-3.02%
5,CCN(C(=O)CSc1nc2ccccc2c(=O)n1Cc1ccc(C)cc1)C1CCS(=O)(=O)C1 (stereo not shown),-71.4%
6,O=C(CSc1nc2c(cnn2-c2ccc(F)cc2)c(=O)[nH]1)N1CCCCCC1,11%
7,Cc1ccc(S(=O)(=O)N(CCC(=O)O)c2ccccc2)cc1,4.11%
8,COc1ccc(Cl)cc1S(=O)(=O)Oc1ccc(NC(C)=O)cc1,-58.8%
9,COC(=O)[C@@H]1[C@H]2C[C@H]3c4[nH]c5ccccc5c4CCN3C[C@@H]2CC[C@@H]1O,-21.3%
10,COc1ccc(C(=O)Nc2ccc(C(=O)N3CCOCC3)cc2)cc1OC,11.3%
11,COc1ccccc1Nc1nc(N)nc(CN2CCN(c3ccccc3)CC2)n1,-3.16%
12,COC(=O)C(Cc1ccc(OC(=O)c2ccc(C(F)(F)F)cc2)cc1)N1Cc2ccccc2C1=O (stereo not shown),13.8%
13,O=C(O)c1cc(NC(=O)c2ccc3c(c2)C(=O)N(Cc2ccccc2)C3=O)cc(C(=O)O)c1,11.7%
14,O=C(CN(C1CCCCC1)S(=O)(=O)c1ccccc1)NCc1cccnc1,5.52%
15,COc1ccc(C(=O)N2CCN(CCc3ccccn3)CC2)cc1.Cl,-66.6%
16,Cc1ccc(C(=O)Nc2cnc3ccccc3c2)cc1,6.66%
17,OC(COCc1cccs1)CN1CCN(c2ccccc2Cl)CC1 (stereo not shown),-50.8%
18,O=C(C1CCCN1S(=O)(=O)c1cccc2nsnc12)N1CCN(c2ccccc2)CC1 (stereo not shown),-1.72%
19,COc1cc(NC(=O)c2cc([N+](=O)[O-])ccc2NC(=O)CNC2CCCCC2C)cc(OC)c1 (stereo not shown),17.4%
20,COc1cc(CN2CCC(n3nccc3NC(=O)C3CC3)CC2)cc(OC)c1,-29.5%
21,CCOC(=O)N1CCN(Cc2nc(N)nc(Nc3ccc(C)cc3)n2)CC1,-37%
22,O=C(C1CCN(CCCc2ccccc2)CC1)N(CCc1ccccc1)Cc1ccccc1.O=C(O)C(=O)O,-75%
